# The list is not random: actives were taken first. Their share in the collection is about 10%.
# PNC inhibitor: High Content Assay for Compounds that inhibit the Assembly of the Perinucleolar Compartment. PC3M PTB-GFP, PNC prevalence imaging, 16 h; stronger effect = lower value. activity change (PNC), negative = inhibition, % at 10 µM. actives 3.1% (n = 140,000). AID 2417, 2010;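 active means readout at or below -70, meaning at least 70% loss of cells showing the perinucleolar compartment, a nuclear body marking cancer cells; inconclusive means readout between -30 and a set limit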;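 further: plate controls were DMSO wells for no effect and camptothecin positive control wells for full effect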
#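 PC3M cells stably expressing PTB-GFP, 750–1000 cells/well, treated 16 h at 37 °C with compound (23 nl of library stock), in duplicate. After paraformaldehyde fixation and Hoechst stain, imaged at 20x; PNC prevalence scored by image analysis.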
# ALDH1A1 block: qHTS Assay for Inhibitors of Aldehyde Dehydrogenase 1 (ALDH1A1) | Purified ALDH1A1, NADH fluorescence, propionaldehyde substrate | Aldehyde dehydrogenase 1A1 (Homo sapiens), P00352 | actives 7.3% (n = 220,000) | Potency, µM (highest dose often 75.3 µM), for inactives: at the top dose activity, negative = inhibition, actives largely listed as inhibitors | AID 1030, 2008;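 further: potency means the concentration at half of the fitted maximal effect; plate controls were no enzyme wells and a reference inhibitor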
# Target sequence (P00352 whole entry, looked up): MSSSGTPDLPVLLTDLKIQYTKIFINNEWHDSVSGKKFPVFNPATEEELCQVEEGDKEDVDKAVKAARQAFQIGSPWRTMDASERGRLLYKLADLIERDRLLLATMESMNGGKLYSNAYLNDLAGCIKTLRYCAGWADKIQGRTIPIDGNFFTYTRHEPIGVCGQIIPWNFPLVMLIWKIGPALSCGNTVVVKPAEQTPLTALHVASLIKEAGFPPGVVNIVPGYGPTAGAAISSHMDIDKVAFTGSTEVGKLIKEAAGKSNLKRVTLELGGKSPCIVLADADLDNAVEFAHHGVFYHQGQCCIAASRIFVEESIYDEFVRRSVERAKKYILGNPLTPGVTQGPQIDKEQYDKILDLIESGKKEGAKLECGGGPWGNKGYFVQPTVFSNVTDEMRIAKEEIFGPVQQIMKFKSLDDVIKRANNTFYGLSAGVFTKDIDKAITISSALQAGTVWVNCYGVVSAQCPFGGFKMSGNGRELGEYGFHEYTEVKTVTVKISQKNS
# ALOX12 inhib: qHTS Assay for Inhibitors of 12-hLO (12-human lipoxygenase) | Polyunsaturated fatty acid lipoxygenase ALOX12 (Homo sapiens), P18054 | purified 12-hLO, xylenol orange hydroperoxide absorbance | Potency, µM (highest dose often 57.1 µM), for inactives: at the top dose activity change, negative = inhibition, hits mostly inhibitors | actives 0.12% (n = 150,000); active means well fitted inhibition curve with a large enough effect; inconclusive means small, poorly fitted or top-dose-only effect; further: potency means the concentration at half of the fitted maximal effect; nearly all actives have a fitted effect of over 55% in size
#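 Purified human 12hLO (150 nM final) was preincubated with compounds for 15 min at room temperature in 25 mM Hepes pH 7.0, 0.01% Triton X-100, then reacted with 40 uM arachidonic acid for 30 min. Hydroperoxide was detected with ferrous iron/xylenol orange.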
# LMNA splice mod: qHTS Assay for Modulators of Lamin A Splicing; HeLa LMNA splicing GFP/RFP minigene ratio, 48 h; Potency, µM (titrated, usually from 46.1 µM), for inactives: at the top dose ratio change, negative = inhibition, hits mostly inhibitors; actives 0.01% (n = 200,000); AID 1487, 2009; active means well fitted inhibition curve with a large enough effect in the signal ratio, with a control signal flat, not every such curve was filed as active; inconclusive means small, poorly fitted or top-dose-only effect, or effect the other way, or a change in a side signal; the % refers to the signal ratio; further: potency means the concentration at half of the fitted maximal effect
#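 Read-out is the ratio of GFP to DsRed2 object intensity, acquired by 488 nm laser-scanning cytometry on HeLa lamin A-EGFP minigene reporter cells. Compound incubation 48 hrs at 37 °C in Opti-MEM with 2% FBS; DMSO 0.5% final.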
# HPGD inh: qHTS Assay for Inhibitors of HPGD (15-Hydroxyprostaglandin Dehydrogenase); 15-hydroxyprostaglandin dehydrogenase [NAD(+)] (Homo sapiens), P15428; purified HPGD, NADH fluorescence kinetic, PGE2 substrate; Potency, µM, for inactives: at the highest dose activity change, negative = inhibition, usual class: inhibitors; actives 4.3% (n = 150,000); AID 894, 2007; further: potency means the concentration at half of the fitted maximal effect
#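 NADH formation kinetics: reaction with 30 uM PGE2 and 1 mM NAD+ (final), 20 nM enzyme, Tris-HCl pH 8 with Tween 20, after 15 min compound preincubation at room temperature. Fluorescence change, last versus first of five reads.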
# An asterisk follows results filed as active; i = inactive; ? = inconclusive; . = not tested or not shown; [ ] = dose if it differs, or a comment. Unless noted, the call rests on the fitted dose curve; in most records, active means well fitted inhibition curve with a large enough effect (not every such curve was filed as active); inconclusive means small, poorly fitted or top-dose-only effect, or another doubt; inactive means no such curve, though single readings can be large or run the other way. Unless noted, on the % scale 0 is the no-effect control and ±100 the full control effect.
SMILES,PNC inhibitor,ALDH1A1 block,ALOX12 inhib,LMNA splice mod,HPGD inh
Cl/C(=C\n1cncn1)c1ccc(Cl)cc1Cl,.,?,-14%,.,14µM*
O=C(COC(=O)c1cc[n+]([O-])cc1)Nc1ccc2c(c1)OCCO2,-28,14µM*,-2%,-3%,-3%
COc1ccc(CCNC(=O)c2ccc(CN3CCC(Cc4ccccc4)CC3)cc2)cc1OC,6,8%,1%,?,3%
CCOc1ccc(CCNc2ncnc3onc(C)c23)cc1OCC,.,.,.,3%[46 µM],.
O=C(/C=C/c1ccccc1Cl)NCc1ccco1,?,?,-4%,7%,14µM*
COc1cc(C2NC(=O)C(C#N)=C(S)N2c2ccc(C)cc2)ccc1OC(C)C (configuration not stated),?,-102%,?,5%,25µM*
N[C@@H](CCS(=O)O)C(=O)O,.,5%,.,.,.
COC(=O)CSc1ccc(S(=O)(=O)N2CCC(C)CC2)cc1[N+](=O)[O-],-109*,6%,-1%,0%,-7%
O=C(Nc1ccc(F)cc1)N1CCC(c2nc3c(nnn3Cc3ccccc3Cl)c(=O)[nH]2)CC1,.,-9%,.,.,.
c1ccc2c(c1)CC(N1CCN(c3cccc4c3OCCO4)CC1)C2,.,22µM*,?,?,-11%
O=c1c(-c2cc(F)cc(F)c2)nc2cnc(N3CCOCC3)nc2n1C1CC1,.,?,-4%,.,?
O=C(/C=C/c1ccco1)c1ccc(NC(=O)C23CC4CC(CC(C4)C2)C3)cc1,44,25µM*,-3%,-9%,?
O=C(CSc1nnc(SCC(=O)c2ccco2)s1)c1ccco1,-20,?,-11%,-13%,32µM*
CCNc1ncc2nc(C)c(=O)n(C)c2n1,.,?,.,0%,.
C[N+](C)(C)c1nc(N)nc2c1ncn2[C@H]1O[C@@H](CO)[C@@H](O)[C@H]1O,.,1%[13.5 µM],5%[11.4 µM],.,-12%
Cc1onc(-c2ccccc2)c1C(=O)NCCc1ccc(S(N)(=O)=O)cc1,?,24%,0%,-10%,-14%
CN(c1ccccc1)S(=O)(=O)c1cccc(C(=O)NNC(=O)c2ccccc2)c1,.,0%,.,?,.
CC1(C)CC(=O)C(C=Nc2cccc(/N=C/C3=C(O)CC(C)(C)CC3=O)n2)=C(O)C1,24,3.5µM*,-4%,4%,-19%
COc1ccc(C)cc1NC(=O)N(Cc1ccc(C)o1)C1CCN(C(C)=O)CC1,.,.,.,5%[46 µM],.
Cc1cc(C(=O)OCC(=O)c2cccc([N+](=O)[O-])c2)c2ccccc2n1,?,-2%,-1%,-10%,-24%
O=C(NCc1ccco1)C1CC(=O)N(CCc2ccccc2)C1 (configuration not stated),40,22µM*,-4%,3%,-8%
CCN(CC)CCOC(=O)[C@@H](Cc1cccc2ccccc12)C[C@@H]1CCCO1,.,?,-1%[25.6 µM],-5%,-6%
Nc1nc(SCC(=O)Nc2cc(-c3ccccc3)nn2-c2ccccc2)n[nH]1,?,10µM*,5%,-10%,-5%
Clc1cccc(COn2c(-c3ccc(Cl)cc3Cl)nc3ncccc32)c1,-17,1%,-9%,?,6%
COC(=O)CC1C(=O)NCCN1C(=O)CSc1nnc(Nc2ccc(OC)cc2)s1 (configuration not stated),31,25µM*,9%,0%,?
SMILES,PNC inhibitor,ALDH1A1 block,ALOX12 inhib,LMNA splice mod,HPGD inh
C=C(C)C(O)/C=C/CCCCCCC (configuration not stated),.,12%[13.5 µM],.,.,.
O=c1[nH]c(CSc2nnc(COc3ccccc3)n2-c2ccccc2)nc2ccccc12,?,18µM*,-13%,?,-10%
COc1ccccc1-c1ccc(NC2CCCC2)nn1,42,0%,6%,-11%,6.3µM*
COc1ccc(-n2c(=O)c(-c3cn(C)c4ccccc34)nc3cncnc32)cc1,.,?,-4%,.,-23%
COC(=O)C1=C(C(=O)OC)[C@@H]2N(Cc3ccccc3)c3ccccc3[C@@]23C[C@@H](C(=O)OC)N(S(=O)(=O)c2ccc(OC)cc2)C3=N1,.,2%[13.5 µM],-2%[11.4 µM],3%[9.22 µM],2%
COc1cc(CN(C(=O)c2cccc(C)c2)c2ccccn2)cc(OC)c1OC,.,.,.,15%[46 µM],.
Fc1ccc(-c2n[nH]c(=S)c3ccccc23)cc1,.,4µM*,.,-4%[46 µM],.
N#Cc1ccc(N2C(=O)[C@@H]3C(C(=O)c4cnccn4)=NN[C@@H]3C2=O)cc1,.,14µM*,.,.,.
O=C(NCCSc1c[nH]c2ccccc12)c1ccc(Br)o1,-119*,-11%,-3%,?,7.1µM*
O=c1c(-c2ccc(Cl)cc2)nc2cnc(N3CCOCC3)nc2n1-c1ccccc1,.,?,.,14%,.
O=c1/c(=C/c2ccc(O)cc2)sc2nc3cc(Br)cnc3n12,.,20µM*,.,.,.
COc1ccc(CCNC(=O)CSc2nncn2N)cc1OC,-82*,?,2%,-2%,-12%
Cc1nc2ccccn2c1C(=O)OCC#N,.,16µM*,.,?,.
C=CCOC(=O)C1=C(C)Nc2nnnn2C1c1cccs1 (configuration not stated),?,6.3µM*,-7%,-2%,-16%
CCCc1nc2ccccc2c(C(=O)OC(C)C(=O)NCc2ccc3c(c2)OCO3)c1CC (configuration not stated),?,4.5µM*,-1%,?,-21%
COc1cccc(C2=NO[C@@H]3C(=O)N(Cc4ccccc4)C(=O)[C@H]23)c1OC,-107*,?,-5%,5%,?
CCc1nnc(N/N=C/c2ccc(N3CCC(C)CC3)c([N+](=O)[O-])c2)n1N,1,22µM*,-4%,-2%,-8%
O=[N+]([O-])c1ccc(S(=O)(=O)CC(CN2CCCCC2)N2CCCCC2)cc1 (configuration not stated),.,7.1µM*,.,.,.
CCc1ccc2[nH]c(=O)c(CN(Cc3ccccc3)Cc3nnnn3Cc3ccco3)cc2c1,?,13µM*,?,?,-25%
O=C(c1ccco1)N1CCN(C(=O)C2CC2)CC1,-6,-11%,3%,?,-4%
O=C(CCc1nc(-c2ccccc2Cl)no1)NCC1CCCO1 (configuration not stated),.,-8%,.,6%[46 µM],.
CCCCN(CCCC)S(=O)(=O)c1ccc(SCC(=O)OCC)c([N+](=O)[O-])c1,-87*,?,0%,23%,-17%
N#CCCn1c(Cl)nc2ccccc21,-86*,-5%,0%,?,-7%
Cc1nc2c(C(=O)O)cnn2c(C)c1Cc1ccccc1,.,.,.,5%[46 µM],.

# Bioassay records from PubChem BioAssay.
